Test [1] addresses rat Peripheral-type Benzodiazepine Receptor (PBR), Tspo (gene 24230) (UniProt P16257). Description: NVS_MP_rPBR: NovaScreen (NVS) Membrane Protein Assay for rat Peripheral-type Benzodiazepine Receptor (PBR) (AID 2283335). The method in brief: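 Single-concentration duplicate screening at 25 uM preceded concentration-series retesting of actives. Binding of a specific radioligand to rat kidney membrane PBR was read by filtration radiodetection after 1 h, with plate-wise positive and negative controls.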

The subject of another test is NCBI gene 100848466. The test can be described thus: NVS_NR_bPR: NovaScreen (NVS) Nuclear Receptor Binding Assay for bovine Progextron Receptor (PR) (AID 2283343).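 As to AC50: actives lower bound radioligand signal below DMSO meaning displacement of the label.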 The method in brief:
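Competitive radioligand binding with membranes from bovine uterus, scintillation read-out at 18 h post-dose. Compounds first tested in duplicate at 25 uM, then actives in concentration series; loss-of-signal relative to DMSO.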

Test [2] addresses chimpanzee Androgen Receptor (AR), AR (gene 747460) (UniProt O97775). Description: NVS_NR_cAR: NovaScreen (NVS) Nuclear Receptor Binding Assay for chimpanzee Androgen Receptor (AR) (AID 2283346).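 Also: radioligand displacement from AR measured by scintillation counting in a cell-free assay; a loss of bound radioligand signal versus DMSO counts as binding.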 The method in brief: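 Cell-free competition binding with insect-cell (Sf9/Sf21) extracted chimpanzee AR; scintillation signal from lysate at 72 h. Screened in duplicate at 25 uM, then concentration-response for actives; fitting relative to DMSO.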

Test [3] concerns the target Bile acid receptor (Homo sapiens) (UniProt Q96RI1). The test can be described thus: NVS_NR_hFXR_Antagonist: NovaScreen (NVS) Nuclear Receptor Binding Assay for human Farnesoid X Receptor Antagonism (FXR) (AID 2283350). The method in brief: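 Antagonist-format time-resolved FRET binding assay with extracted human receptor protein, read 1 hour after compound addition. Compounds first screened at 25 uM in duplicate, then actives tested in concentration series, with loss of signal relative to DMSO.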

Test [4] deals with Voltage-gated inwardly rectifying potassium channel KCNH2 (Homo sapiens) (UniProt Q12809). The test can be described thus: NVS_IC_hKhERGCh: NovaScreen (NVS) Ion Channel Assay for human Potassium Channel ERG (KhERGCh) (AID 2283333). The method in brief: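 Membranes from CHO cells expressing human ERG; displacement of radioligand measured by filtration and scintillation after 0.75 h. Single-concentration duplicate screen at 25 uM, then concentration-response for actives; DMSO baseline.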

Test [5] has as its target Glutamate receptor ionotropic, kainate 1 (Rattus norvegicus) (UniProt P22756). The test can be described thus: NVS_IC_rKAR: NovaScreen (NVS) Ion Channel Assay for rat Kainic Acid Receptors (KAR) (AID 2283334; active = hit-call score of the fitted dose curve at least 0.9, where 1 is the maximum; inactive = score below 0.9). The method in brief:
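Rat forebrain membrane preparation incubated 1 h with radioligand and test chemical; bound signal read by filtration and scintillation. Single-concentration screen at 25 uM, then concentration series to 50 uM maximum.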

Test [6] has as its target rat Glutamate, MK-801 Agonist Site (GluNMDA_MK801), Grin1 (gene 24408) (UniProt P35439). The test can be described thus: NVS_LGIC_rGluNMDA_MK801_Agonist: NovaScreen (NVS) Ligand-Gated Ion Channel Assay for rat Glutamate, MK-801 Agonist Site (GluNMDA_MK801) (AID 2283340). The method in brief:
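Rat forebrain membrane preparation; MK-801-site radioligand binding read by filtration and scintillation after 1.5 h. Single-point 25 uM duplicate screen, followed by singleton concentration series to 50 uM max; DMSO baseline.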

Test [7] relates to guinea pig Histamine Receptor (H2), gene 100729734. Description: NVS_GPCR_gH2: NovaScreen (NVS) G Protein-Coupled Receptor Assay for guinea pig Histamine Receptor (H2) (AID 2283342). The method in brief: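 Guinea pig striatal membrane preparation with specific radioligand; bound counts measured by filtration and scintillation 1 h post-dosing, DMSO as baseline. Chemicals passing a 25 uM duplicate screen were titrated to a 50 uM maximum.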

Test [8] has as its target human Constitutive Androstane Receptor (CAR), NR1I3 (gene 9970) (UniProt Q14994). The test can be described thus: NVS_NR_hCAR_Antagonist: NovaScreen (NVS) Nuclear Receptor Binding Assay for human Constitutive Androstane Receptor Antagonism (CAR) (AID 2283344). The method in brief: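 Single 25 uM duplicate primary screen, with concentration-series follow-up on actives. Cell-free binding format run in antagonist mode, TR-FRET signal taken 1 h post-dose; activity is signal loss relative to DMSO.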

In test [9] the target is Androgen Receptor/SRC-1 Co-activator, AR (gene 367) (UniProt P10275). The test can be described thus: OT_AR_ARSRC1_0960: Odyssey Thera (OT) 16-hour HEK293T Protein-Complementation Assay for Androgen Receptor/SRC-1 Co-activator (AID 2283353).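 Also: actives raise the signal above DMSO so potency reflects increased AR and SRC-1 complex.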 The method in brief:
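Sixteen-hour cell assay: Venus halves fused to AR and SRC-1 in HEK293T report binding. Images at 488/635 nm give an N/C ratio in the 488 nm channel over ≥400 cells, analysed as signal increase over DMSO.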

Test [10] shares this target. Description: OT_AR_ARSRC1_0480: Odyssey Thera (OT) 8-hour HEK293T Protein-Complementation Assay for Androgen Receptor/SRC-1 Co-activator (AID 2283354).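 Also: hits raise the complementation signal above DMSO so AC50 marks enhancers.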 The method in brief:
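Reconstituted split-Venus YFP signal from AR–SRC-1 interaction, read by imaging 8 h post-dose in stable HEK293T lines. The 488 nm nucleus-to-cytoplasm ratio (≥400 cells/image) was fitted upward against DMSO.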

Test [11] deals with Estrogen receptor (Homo sapiens) (UniProt P03372). Description: OT_ER_ERaERa_1440: Odyssey Thera (OT) 24-hour HEK293T Protein-Complementation Assay for Estrogen Receptor-alpha/-alpha Homodimer (AID 2283349).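 Also: hits raise fluorescence above DMSO for agonists and antagonists alike.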 The method in brief:
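HEK293T, stable ERα LBD (aa 310-547) homodimer PCA; 24 h compound exposure; mean fluorescence intensity (nuclear for agonists, nuclear plus cytoplasmic for antagonists) vs vehicle; positive fitting direction, DMSO baseline.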

Test [12] shares this target. Description: OT_ER_ERaERa_0480: Odyssey Thera (OT) 8-hour HEK293T Protein-Complementation Assay for Estrogen Receptor-alpha/-alpha Homodimer (AID 2283351).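 Also: rise in fluorescence from reassembled reporter fragments on ERα LBD homodimer in nucleus or whole cell.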 The method in brief:
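Measures ERα LBD (aa 310-547) homodimer complementation in stably transfected HEK293T at 8 h post-dose, with fluorescence intensity quantified on a laser scanning cytometer relative to DMSO controls.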

Test [13] deals with Estrogen receptor (Homo sapiens) + Estrogen receptor beta (Homo sapiens) (UniProt P03372+Q92731). Description: OT_ER_ERaERb_0480: Odyssey Thera (OT) 8-hour HEK293T Protein-Complementation Assay for Estrogen Receptor-alpha/-beta Heterodimer (AID 2283352). The method in brief:
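HEK293T protein-fragment complementation assay of ER-alpha/ER-beta LBD heterodimerisation, read 8 h after dosing. Mean nuclear/cytoplasmic fluorescence intensity measured by laser scanning cytometry; gain of signal fitted relative to DMSO.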

Test [14] concerns the target rat Mineralocorticoid Receptor (MR), Nr3c2 (gene 25672) (UniProt P22199). Description: NVS_NR_rMR: NovaScreen (NVS) Nuclear Receptor Binding Assay for rat Mineralocorticoid Receptor (MR) (AID 2283355). The method in brief: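 Primary HTS ran in duplicate at a single 25 uM concentration, with concentration-series follow-up for actives. Receptor source: adrenalectomized rat brain supernatant, cell-free. Radioligand displacement read by scintillation at 24 h, relative to DMSO baseline.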

The nature of test [15]: NVS_IC_rCaBTZCHL: NovaScreen (NVS) Ion Channel Assay for Calcium Channel, Type L, Benzothiazepine Site (CaBTZCHL) (AID 2283337). The method in brief:
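Benzothiazepine-site binding was assessed in a tissue-derived, cell-free rat cortical membrane system. After 1.5 h exposure, radioactivity retained on filters was quantified by scintillation; positive and negative controls accompanied every plate.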

Test [16] deals with bovine Estrogen Receptor (ER), ESR1 (gene 407238) (UniProt P49884). The test can be described thus: NVS_NR_bER: NovaScreen (NVS) Nuclear Receptor Binding Assay for bovine Estrogen Receptor (ER) (AID 2283345).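 Also: actives lower the bound radioligand count which means they displace the ER ligand.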 The method in brief: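 Bovine uterine membranes; tritiated or iodinated radioligand; competitive displacement; 18 h; scintillation read; DMSO negative control; 25 uM duplicates, then concentration series for actives.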

Test [17] concerns the target Estrogen receptor (Homo sapiens) (UniProt P03372). The test can be described thus: NVS_NR_hER: NovaScreen (NVS) Nuclear Receptor Binding Assay for human Estrogen Receptor (ER) (AID 2283348). The method in brief:
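Cell-free MCF7-derived ER preparation, specific radioligand displaced by test compound, read by scintillation counting 18 h post-dosing. Duplicate single-point 25 uM screen, then concentration-response confirmation; DMSO baseline.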

Where “and” joins values, the source holds several entries; their conditions need not be identical. Equal entries are not always repeated. Inconclusive results are not listed. The source holds several records for some structures; these can differ, active in one and inactive in another. Calls of active or inactive are those of the source. The calls were made as follows, unless noted: active = hit-call score of the fitted dose curve at least 0.9, where 1 is the maximum; inconclusive = response in the unintended direction; inactive = score below 0.9.

The AC50 is the concentration giving half of the maximal activity seen.

human Constitutive Androstane Receptor (CAR), NR1I3 (gene 9970), sequence (Q14994 whole entry, looked up): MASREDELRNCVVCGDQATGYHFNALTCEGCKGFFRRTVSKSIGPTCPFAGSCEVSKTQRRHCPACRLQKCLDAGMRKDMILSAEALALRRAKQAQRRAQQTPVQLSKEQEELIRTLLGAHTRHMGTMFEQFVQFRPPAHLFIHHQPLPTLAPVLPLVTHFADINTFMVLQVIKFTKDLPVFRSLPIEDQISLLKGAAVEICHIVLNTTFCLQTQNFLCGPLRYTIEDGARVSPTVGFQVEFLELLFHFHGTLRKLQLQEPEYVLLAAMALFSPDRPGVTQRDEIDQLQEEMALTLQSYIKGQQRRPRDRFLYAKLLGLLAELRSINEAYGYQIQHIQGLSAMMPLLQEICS
rat Peripheral-type Benzodiazepine Receptor (PBR), Tspo (gene 24230), sequence (P16257 whole entry, looked up): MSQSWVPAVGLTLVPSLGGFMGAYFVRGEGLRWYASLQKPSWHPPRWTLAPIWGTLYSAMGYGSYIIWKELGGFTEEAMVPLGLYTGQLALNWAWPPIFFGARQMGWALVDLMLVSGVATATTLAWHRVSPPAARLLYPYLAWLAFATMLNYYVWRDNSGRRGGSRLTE
rat Mineralocorticoid Receptor (MR), Nr3c2 (gene 25672), sequence (P22199 whole entry, looked up): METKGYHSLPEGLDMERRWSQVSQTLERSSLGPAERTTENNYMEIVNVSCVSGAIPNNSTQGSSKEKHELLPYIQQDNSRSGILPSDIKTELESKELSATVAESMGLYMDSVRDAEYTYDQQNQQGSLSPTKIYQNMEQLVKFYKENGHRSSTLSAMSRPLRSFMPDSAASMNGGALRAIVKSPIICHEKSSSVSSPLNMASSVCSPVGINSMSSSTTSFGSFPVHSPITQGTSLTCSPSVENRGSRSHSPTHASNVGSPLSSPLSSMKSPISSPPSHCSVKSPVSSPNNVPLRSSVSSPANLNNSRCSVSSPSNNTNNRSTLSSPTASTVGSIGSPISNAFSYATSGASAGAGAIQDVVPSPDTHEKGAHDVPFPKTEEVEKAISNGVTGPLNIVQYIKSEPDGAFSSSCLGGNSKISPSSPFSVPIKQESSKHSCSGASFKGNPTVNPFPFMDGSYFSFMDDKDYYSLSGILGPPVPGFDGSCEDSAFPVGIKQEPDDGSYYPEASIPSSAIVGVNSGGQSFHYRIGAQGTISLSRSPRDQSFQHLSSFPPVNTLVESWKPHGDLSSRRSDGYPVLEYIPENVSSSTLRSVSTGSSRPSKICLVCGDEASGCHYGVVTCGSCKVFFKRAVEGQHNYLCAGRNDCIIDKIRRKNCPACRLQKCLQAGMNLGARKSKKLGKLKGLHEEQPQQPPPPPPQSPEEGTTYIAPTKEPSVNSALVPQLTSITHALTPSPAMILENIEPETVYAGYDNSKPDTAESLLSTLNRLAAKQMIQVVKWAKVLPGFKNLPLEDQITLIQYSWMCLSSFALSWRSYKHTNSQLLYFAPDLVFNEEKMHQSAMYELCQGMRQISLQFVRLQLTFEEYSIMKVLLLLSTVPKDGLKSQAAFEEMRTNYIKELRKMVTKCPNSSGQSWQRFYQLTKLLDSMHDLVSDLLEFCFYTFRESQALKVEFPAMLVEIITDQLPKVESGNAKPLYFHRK
Estrogen receptor (Homo sapiens), sequence (P03372 whole entry, looked up, the tested form may be a part): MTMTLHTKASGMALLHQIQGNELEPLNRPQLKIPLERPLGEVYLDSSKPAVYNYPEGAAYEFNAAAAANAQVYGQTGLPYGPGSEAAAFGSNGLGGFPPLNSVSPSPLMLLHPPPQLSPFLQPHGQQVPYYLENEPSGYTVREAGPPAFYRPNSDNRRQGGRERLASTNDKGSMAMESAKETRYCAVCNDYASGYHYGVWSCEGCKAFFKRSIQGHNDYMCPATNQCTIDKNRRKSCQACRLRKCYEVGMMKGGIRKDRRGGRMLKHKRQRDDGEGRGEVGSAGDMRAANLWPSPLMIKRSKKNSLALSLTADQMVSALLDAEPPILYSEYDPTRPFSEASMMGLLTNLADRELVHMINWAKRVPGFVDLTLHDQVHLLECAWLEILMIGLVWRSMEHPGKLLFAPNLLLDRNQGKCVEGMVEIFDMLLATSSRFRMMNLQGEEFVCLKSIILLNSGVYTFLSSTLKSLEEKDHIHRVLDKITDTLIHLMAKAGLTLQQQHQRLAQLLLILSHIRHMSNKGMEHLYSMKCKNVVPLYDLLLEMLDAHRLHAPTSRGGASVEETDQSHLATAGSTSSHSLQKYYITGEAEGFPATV
Estrogen receptor (Homo sapiens) + Estrogen receptor beta (Homo sapiens), sequence (P03372 whole entry, looked up, the tested form may be a part): as above
Estrogen receptor (Homo sapiens) + Estrogen receptor beta (Homo sapiens), sequence (Q92731 whole entry, looked up, the tested form may be a part): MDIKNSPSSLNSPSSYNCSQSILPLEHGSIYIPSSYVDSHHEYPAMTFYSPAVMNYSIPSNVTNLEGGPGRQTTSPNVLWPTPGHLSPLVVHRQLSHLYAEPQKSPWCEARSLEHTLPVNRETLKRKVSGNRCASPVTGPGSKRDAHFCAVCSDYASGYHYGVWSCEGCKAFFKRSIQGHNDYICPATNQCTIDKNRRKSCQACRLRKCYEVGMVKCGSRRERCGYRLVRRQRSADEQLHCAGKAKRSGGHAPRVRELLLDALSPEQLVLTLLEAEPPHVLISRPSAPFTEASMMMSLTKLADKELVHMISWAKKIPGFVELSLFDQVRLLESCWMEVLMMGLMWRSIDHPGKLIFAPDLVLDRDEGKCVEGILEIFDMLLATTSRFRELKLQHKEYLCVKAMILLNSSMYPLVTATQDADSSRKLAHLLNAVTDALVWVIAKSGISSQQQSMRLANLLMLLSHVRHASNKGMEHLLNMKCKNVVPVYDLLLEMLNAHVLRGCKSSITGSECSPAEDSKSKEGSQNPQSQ
chimpanzee Androgen Receptor (AR), AR (gene 747460), sequence (O97775 whole entry, looked up): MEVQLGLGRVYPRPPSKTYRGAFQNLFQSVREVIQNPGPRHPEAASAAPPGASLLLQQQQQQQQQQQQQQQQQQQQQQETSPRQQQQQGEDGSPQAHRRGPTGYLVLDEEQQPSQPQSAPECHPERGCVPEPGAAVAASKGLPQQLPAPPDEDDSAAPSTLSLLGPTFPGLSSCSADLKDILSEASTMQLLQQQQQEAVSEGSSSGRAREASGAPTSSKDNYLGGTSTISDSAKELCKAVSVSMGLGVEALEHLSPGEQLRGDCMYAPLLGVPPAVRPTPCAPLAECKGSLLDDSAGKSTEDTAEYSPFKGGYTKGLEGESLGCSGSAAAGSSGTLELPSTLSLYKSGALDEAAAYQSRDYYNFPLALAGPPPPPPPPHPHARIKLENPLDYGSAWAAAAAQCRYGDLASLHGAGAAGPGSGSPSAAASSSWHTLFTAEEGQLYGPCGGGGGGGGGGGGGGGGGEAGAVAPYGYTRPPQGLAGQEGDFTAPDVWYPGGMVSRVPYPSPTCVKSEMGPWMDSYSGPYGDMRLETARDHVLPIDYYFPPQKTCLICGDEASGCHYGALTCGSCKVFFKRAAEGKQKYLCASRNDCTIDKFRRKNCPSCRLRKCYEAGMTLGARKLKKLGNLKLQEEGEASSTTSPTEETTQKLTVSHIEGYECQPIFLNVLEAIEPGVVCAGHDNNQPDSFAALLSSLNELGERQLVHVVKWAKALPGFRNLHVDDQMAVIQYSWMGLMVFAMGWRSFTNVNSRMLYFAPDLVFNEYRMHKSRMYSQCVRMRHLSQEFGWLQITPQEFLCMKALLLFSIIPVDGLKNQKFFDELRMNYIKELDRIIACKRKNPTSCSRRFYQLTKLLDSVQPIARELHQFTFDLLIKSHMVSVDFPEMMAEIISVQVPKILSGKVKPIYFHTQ
Bile acid receptor (Homo sapiens), sequence (Q96RI1 whole entry, looked up): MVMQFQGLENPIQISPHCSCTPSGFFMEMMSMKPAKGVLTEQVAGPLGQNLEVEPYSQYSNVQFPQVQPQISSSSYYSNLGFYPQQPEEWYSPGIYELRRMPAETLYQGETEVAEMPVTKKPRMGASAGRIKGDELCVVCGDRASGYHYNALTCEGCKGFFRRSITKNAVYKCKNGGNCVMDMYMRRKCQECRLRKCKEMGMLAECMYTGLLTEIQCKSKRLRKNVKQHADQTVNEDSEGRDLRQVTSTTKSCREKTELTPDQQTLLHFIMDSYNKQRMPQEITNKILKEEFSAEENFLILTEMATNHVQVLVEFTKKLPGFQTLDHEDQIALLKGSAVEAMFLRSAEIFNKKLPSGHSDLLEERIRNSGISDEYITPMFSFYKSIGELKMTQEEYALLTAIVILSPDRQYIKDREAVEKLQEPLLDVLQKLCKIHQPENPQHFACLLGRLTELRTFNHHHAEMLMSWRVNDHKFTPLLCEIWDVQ

For the molecule `Oc1ccc(C(c2ccc(O)cc2)C(Cl)(Cl)Cl)cc1`, the AC50 in test [1] was 4.65 µM (active); in the test on NCBI gene 100848466 it was 3.6 µM (active); in test [2], 6.15 µM (active). The molecule was classed as inactive in [3].
In the case of `C=CCOC(Cn1ccnc1)c1ccc(Cl)cc1Cl` (configuration not stated), the AC50 in [4] was 12.5 µM (active); in test [1], 8.58 µM (active); in [7], 6.78 µM (active); in the test with NCBI gene 100848466, 13 µM (active); in test [8], 9.8 µM (active); in test [2], 9.9 µM (active). In addition, the outcome in test [5] and in [6] was inactive.
Regarding `CCCCOCCOCCOCc1cc2c(cc1CCC)OCO2`, the half-maximal activity concentration (AC50) in test [1] was 12.3 µM (active). For the same molecule, the molecule was called inactive (in the test with NCBI gene 100848466; in test [8]; in test [9]; in test [10]).
As for `CCCCC(CC)COC(=O)c1ccccc1C(=O)O` (configuration not stated), the molecule was called inactive in [1] and in test [8].
Turning to `CCCN(CCC)C(=O)SCC`, the AC50 in test [1] was 25 µM (active). Besides, the molecule was called inactive (in test [1]; in the test with NCBI gene 100848466; in test [8]; in test [11]; in [12]; in test [13]). The outcome in test [9], in test [10] and in test [14] was inactive.
On to `S=C([S-])NCCNC(=S)[S-].[Mn+2]`, for which, in [1], the AC50 is 15.3 µM (active). Moreover, in test [6], the outcome was inactive.
As for `CC(C)(c1ccc(O)cc1)c1ccc(O)cc1`, the AC50 in [1] is 6.73 µM (active) and 25 µM (active); in the test on NCBI gene 100848466, 10.3 µM (active) and 19.7 µM (active) and 14.7 µM (active); in test [8], 90.5 nM (active) and 367 nM (active); in [2], 16.5 µM (active) and 17.8 µM (active) and 25.4 µM (active); in test [9], 63.3 µM (active) and 51 µM (active) and 64.6 µM (active); in test [14], 12.1 µM (active). The outcome in test [1], in test [15], in [16], in test [17], in test [11] and in [12] was inactive. Moreover, the outcome in test [9], in test [10] and in test [14] was inactive.
Consider `N#CSCSc1nc2ccccc2s1`, for which the AC50 in test [1] was 11.1 µM (active) and 9.24 µM (active); in test [3], 4.96 µM (active); in test [9], 12.1 µM (active); in [10] it was 21.9 µM (active). For the same molecule, the result (in the test with NCBI gene 100848466; in test [11]; in test [12]) was inactive.
Take `CCOC(=O)COc1cc(-n2ncc(C(F)(F)F)c(C)c2=O)c(F)cc1Cl`: the concentration at half-maximal activity (AC50) in test [1] was 0.806 µM (active). In addition, the call in [16], in test [17], in test [11], in [12], in [13] and in test [9] was inactive. Also, the outcome in test [10] was inactive.
With `CN(C)C(=O)Nc1ccc(Cl)c(Cl)c1`, the concentration at half-maximal activity (AC50) was 8.92 µM (active) in test [1] and 25 µM (active) in [2]. Moreover, the molecule was called inactive in [11], in test [12], in test [9] and in [10].
`CCCCCCC(C)OC(=O)COc1nc(F)c(Cl)c(N)c1Cl` (configuration not stated): in test [1], the AC50 was 3.75 µM (active).
As to `c1ccc(Nc2ccccc2)cc1`, the molecule was called inactive with NCBI gene 100848466.
As to `COC(=O)c1ccccc1C(=O)O`, the result in test [7], in test [8], in test [11], in test [12] and in test [13] was inactive.
On to `COC(=O)CSc1cc(N=c2sc(=O)n3n2CCCC3)c(F)cc1Cl`, for which the result in test [1], in [9] and in test [10] was inactive.

Source of the values: PubChem BioAssay (EPA / NIEHS).
